Reference: PubChem BioAssay (NCATS)
Records with an inconclusive call do not appear. Activity calls are given as the source filed them. The call rests on the fitted dose curve; in most records, active means well fitted cell-killing curve with a large enough effect; inconclusive means small, poorly fitted or top-dose-only effect, or effect the other way; inactive means no such curve, though single readings can be large or run the other way.

experiment: Quantitative High-Throughput drug screen in 47 multiple myeloma cell lines against the NCATS MIPE library collection: KMS11_JCRBsus cell viability assay (AID 1919873); conditions: KMS11 myeloma viability, CellTiter-Glo ATP luminescence, 48 h; series mostly up to 45.8 µM; further: nearly all actives have a fitted effect of over 50% in size
From the text: PI: Beverly A. Mock Ph.D.
Laboratory of Cancer Biology and Genetics,
Center for Cancer Research, National Cancer Institute,
National Institute of Health, Bethesda, Maryland
Drug resistance and disease progression are common in multiple myeloma (MM) patients, underscoring the need for new therapeutic combinations. […] We hypothesized that effective combinations would reduce MYC expression and enhance p16 activity. […] These preclinical data identify potentially useful drug combinations for evaluation in drug-resistant MM and reveal potential mechanisms of combined drug sensitivity.
Described herein is the primary MIPE qHTS used to cherrypick compounds. Validated compounds were then further tested for potential synergistic activiy.
[1] Peat TJ, Gaikwad SM, Dubois W, Gyabaah-Kessie N, Zhang S, Gorjifard S, Phyo Z, Andres M, Hughitt VK, Simpson RM, Miller MA, Girvin AT, Taylor A, Williams D, D'Antonio N, Zhang Y, Rajagopalan A, Flietner E, Wilson K, Zhang X, Shinn P, Klumpp-Thomas C, McKnight C, Itkin Z, Chen L, Kazandijian D, Zhang J, Michalowski AM, Simmons JK, Keats J, Thomas CJ, Mock BA. Drug combinations identified by high-throughput screening promote cell cycle transition and upregulate Smad pathways in myeloma. Cancer Lett. 2023 Aug 1;568:216284. doi: 10.1016/j.canlet.2023.216284. Epub 2023 Jun 24. PMID: 37356470; PMCID: PMC10408729.
SEQUENCE No. (e.g., 1, 2, 3, etc.); […] (e.g., Cells, Incubation, Reagent, etc.); VALUE and DESCRIPTION.
1; Cells; 5 uL; white, solid bottom 1536-well Greiner assay plate.
2; Compounds; 23 nL; Kalypsis pin tool (Wako USA) equipped with a 1536-well pin head to transfer to the assay plates.
3; Incubation; 48 hours; 37C incubation.
4; Reagent;5uL; CellTiter Glo (Promega).
5; Detector; 425V; Luminescence; Viewlux PerkinElmer.
NOTES (numbers refer to Sequence numbers above)
1. The cell-based screening methods employed in this study were like those previously published. Briefly, the corresponding myeloma cell lines were screened in 1,536-well plates with 500 cells, 5-uL per well for inhibition of cell viability (assessed by measuring ATP levels with CellTiterGlo).
2. NCATS MIPE 4.0 library of approved and investigational drugs were added using the Kalypsis pin tool. Wells treated with DMSO only for 100% viability and media only for 0% viability were used as controls.
3. The assay plates were covered and incubated for 48 hours in a 37C, 5% CO2 incubator with controlled humidity.
4. After 48 hours, CellTilter-GloTM luminescent substrate mix (Promega) reagent was added to the assay plate and plates we incubated for 5 min at room temperature.
5. Signal was measured as median relative luminescence units on a ViewLux (PerkinElmer) multiplate reader.
[1] Heske CM, Davis MI, Baumgart JT, Wilson K, Gormally MV, Chen L, Zhang X, Ceribelli M, Duveau DY, Guha R, Ferrer M, Arnaldez FI, Ji J, Tran HL, Zhang Y, Mendoza A, Helman LJ, Thomas CJ. Matrix Screen Identifies Synergistic Combination of PARP Inhibitors and Nicotinamide Phosphoribosyltransferase (NAMPT) Inhibitors in Ewing Sarcoma. Clin Cancer Res. 2017 Dec 1;23(23):7301-7311. doi: 10.1158/1078-0432.CCR-17-1121. Epub 2017 Sep 12. PMID: 28899971; PMCID: PMC6636827.
Potency means the concentration at half of the fitted maximal effect.

Compound	Potency
COc1ccc2cc1Oc1ccc(cc1)C[C@H]1c3cc(c(OC)cc3CCN1C)Oc1c(OC)c(OC)cc3c1[C@H](C2)N(C)CC3	14.8 µM (active)
CC[C@H](CC#N)OC(=O)N[C@@H](C)c1cccc(NC(=O)Nc2ccc(-c3cnco3)c(OC)c2)c1	0.372 µM (active)
CN[C@@H]1[C@@H](O)[C@@H](O[C@@H]2[C@@H](O)[C@H](O[C@H]3O[C@H](CN)[C@@H](O)[C@H](O)[C@@H]3O)[C@@H](N)C[C@@H]2NC(=O)[C@@H](O)CN)OC[C@]1(C)O	7.43 µM (active)
CC(=O)OCC(=O)[C@@]1(O)CC[C@H]2[C@@H]3CCC4=CC(=O)C=C[C@]4(C)[C@@H]3[C@@H](O)C[C@@]21C	0.235 µM (active)
O=C(O)c1nc(=O)[nH]c(=O)[nH]1	11.5 µM (active)
CN(C)CCN(Cc1ccc(Cl)cc1)c1ccccn1	inactive
Cc1ccccc1-n1c(Cn2nc(-c3cccc(O)c3)c3c(N)ncnc32)nc2cccc(C)c2c1=O	6.62 µM (active)
COc1cc([C@H]2Oc3cc([C@H]4Oc5cc(O)cc(O)c5C(=O)[C@H]4O)ccc3O[C@H]2CO)ccc1O	7.43 µM (active)
CCN1C[C@H](C)n2c(c(O)c3c(=O)n(Cc4ccc(F)c(Cl)c4)nc(C(=O)NC)c32)C1=O	inactive
CCNC(=O)Nc1ccc(Oc2ncnc(N)c2C=NOC)cc1Cl	9.35 µM (active)
CCOC(=O)[C@H](CCc1ccccc1)N[C@@H](C)C(=O)N1CCCC1C(=O)O (stereo not given in full)	inactive
CC[C@H](C=C[C@@H](C)[C@H]1CC[C@H]2[C@@H]3CC=C4C[C@@H](O)CC[C@]4(C)[C@@H]3CC[C@]12C)C(C)C	5.12 µM (active)
Cc1ccc(NC(=O)c2cccc(N(C)C)c2)cc1NC(=O)c1ccc(O)cc1	4.18 µM (active)
Cc1ccc2c(=O)c3cccc(CC(=O)O)c3oc2c1C	inactive
CCOC(=O)[C@H]1O[C@H]1C(=O)N[C@@H](CC(C)C)C(=O)NCCC(C)C	inactive
O=C(O)C1=CO[C@@H](O[C@@H]2O[C@H](CO)[C@H](O)[C@H](O)[C@H]2O)[C@@H]2C(CO)=CC[C@H]12	inactive
COc1c(C)cnc(Cn2cnc3c(Cl)nc(N)nc32)c1C	0.0662 µM (active)
CC(C)=CCCC(C)=CCCC(C)=CCCC(C)=CCCC(C)=CCCC(C)=CCCC(C)=CCCC(C)=CCCC(C)=CCO	inactive
O=C(c1ccc(C(=O)N2CCC(N3CCCC3)CC2)c(Nc2ccccc2)c1)N1CCC(N2CCCC2)CC1	inactive
N#CC1(c2cccc(C(=O)Nc3cc(Oc4ccc5nc(NC(=O)C6CC6)sc5n4)ccc3F)c2Cl)CC1	0.132 µM (active)

Compound	Potency
COc1ccc(-c2oc3c(CC=C(C)C)c(O)cc(O)c3c(=O)c2O)cc1	inactive
CCC=CC[C@H]1C(=O)CC[C@@H]1CC(=O)OC	inactive
CCCCOCCOc1nc(-c2ccc(C(=O)O)c(F)c2)sc1C	inactive
Cn1cc(-c2ccc3nnc(Sc4ccc5ncccc5c4)n3n2)cn1	inactive
Cc1cccc2c1CC[C@H](CN1CCC(c3c(Cl)cccc3Cl)CC1)C[C@@H]2O	14.8 µM (active)
CN(C)c1ccc(-c2nc3ncc(Cl)c(N4CCN(CC(=O)Nc5nccs5)CC4)c3[nH]2)cc1	0.833 µM (active)
CN(C)CCCNC(=O)c1ccc(-c2cc(O)c3ncccc3c2)cc1	23.5 µM (active)
CCCCC[C@H](O)C=C[C@H]1[C@H](O)CC(=O)[C@H]1CCCCCCC(=O)O	inactive
CCC(=O)NCC[C@@H]1CCc2ccc3c(c21)CCO3	inactive
Nc1ncnc2c1ncn2[C@@H]1O[C@H](CO)[C@@H](O)[C@@H]1O	5.26 µM (active)
O=C(Nc1ncc(SCCN2CCCC2)s1)[C@]1(c2ccc(S(=O)(=O)C3CC3)cc2)C[C@@H]1C1CCCCC1	7.43 µM (active)
CO[C@@H]1C(N(C)C(=O)c2ccccc2)C[C@H]2O[C@]1(C)n1c3ccccc3c3c4c(c5c6ccccc6n2c5c31)C(=O)NC4=O (stereo not given in full)	2.35 µM (active)
Cc1cccc(-c2[nH]c(C(C)(C)C)nc2-c2ccc3c(c2)OCO3)n1	16.6 µM (active)
CC(=O)OCC(=O)[C@@]12OC(C)(C)O[C@H]1C[C@H]1[C@@H]3C[C@H](F)C4=CC(=O)C=C[C@]4(C)[C@@]3(F)[C@@H](O)C[C@@]12C	0.0166 µM (active)
COC(=O)[C@H](c1ccccc1Cl)N1CCc2sccc2C1	inactive
O=C(Nc1cccc(C(F)(F)F)c1)Nc1cc(S(=O)(=O)NC2CC2)ccc1-c1ccsc1	16.6 µM (active)
CO[C@H]1O[C@@H]2O[C@@]3(C)CC[C@@H]4[C@@H](C)CC[C@@H]([C@H]1C)[C@@]24OO3	inactive
CC1=C(C(=O)Nc2cc3cn[nH]c3cc2F)C(c2ccc(C(F)(F)F)cc2)CC(=O)N1 (stereo not given)	inactive
CC(C)C[C@H](NC(=O)c1cc2ccccc2s1)C(=O)N1CCN(C(=O)[C@H](CO)NS(=O)(=O)c2ccc(Cl)cc2Cl)CC1	20.9 µM (active)
CN1CC(=O)N2C(Cc3c([nH]c4ccccc34)[C@H]2c2ccc3c(c2)OCO3)C1=O (stereo not given in full)	inactive
